“And” between values parts separate entries of the source, which are not always exact repeats. Equal entries are not always repeated. Where a structure was tested more than once in an assay, its records may differ in their call. The source made the active and inactive calls.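 How the source made its calls, unless noted: active means inhibition at or above 50% relative to wild type and mutant plate controls; inactive means inhibition below 50%.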

The nature of test [1]: inhibitors of TNFa-induced NFkB p65 translocation, primary screen, imaging, HUVEC, MLSMR starter and 10KST1 sets (AID 438;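 active means inhibition above 20% together with a positive visual image hit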;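 further: compound added about 3h40 before a 20 min TNFalpha stimulation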;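 on inhibition: signal is the nuclear over cytoplasmic p65 intensity ratio per well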). The following applies: HUVEC TNFa-induced p65 nuclear translocation; cell count: measured here: nuclei count (cytotoxicity indicator), at 2.08 µM unless noted; inhibition: at 2 µM, stronger effect = higher value unless noted.
Test [2] in a line: inhibitors of mutant huntingtin aggregation, primary screen, imaging, exon1htt(103Q)mCFP cells, high-content imaging (AID 483;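 active means visual image review flags a hit and inhibition of aggregation exceeds 20%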;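 further: compound exposure lasted 3 days before fixation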;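 on nuclei count: percent of the per-plate median nuclei count of sample wells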). The following applies: exon1htt(103Q)mCFP cell line, aggregate imaging, at 2 µM; inhibition of aggregation: stronger effect = higher value; nuclei count: measured here: cell count, toxicity.
The nature of test [3]: inhibitors of E-selectin induction by TNFa, primary screen, imaging, HUVEC, immunofluorescence, MLSMR starter and 10KST1 sets (AID 487;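 active means visually confirmed hit in the image check and inhibition above 20%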;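 on inhibition: signal is fraction of cell area covered by stained E-selectin grains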;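 on nuclei count: 100% = median nuclei count of all wells on the same plate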). To be noted: HUVEC TNFalpha-induced E-selectin immunofluorescence imaging, at 2 µM; inhibition: stronger effect = higher value; nuclei count: measured here: cell number, toxicity.
Test [4] is described as follows: DUSP6 inhibitors restoring Erk phosphorylation by chemical complementation, primary imaging in DUSP6-transfected HeLa (AID 609;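 active means compounds giving at least 50% inhibition in the cell-based MKP-3 phosphatase rescue imaging test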;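 on inhibition: phospho-Erk level distribution per well compared with pooled transfected vehicle control wells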). The following applies: HeLa MKP-3 transfected, phospho-Erk imaging KS statistic, at 10 µM.
The target of test [5] is Dual specificity protein phosphatase 6 (Homo sapiens) (UniProt Q16828). Described as above. To be noted: HeLa MKP-3 transfected, phospho-Erk imaging KS statistic, at 10 µM, stronger effect = higher value.
For test [6], the target named is Voltage-gated potassium channel subunit beta-2 (Rattus norvegicus) (UniProt P62483). Kind of test: KvBeta enzyme negative modulators, primary screen, biochemical, NADPH fluorescence (AID 622;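 active means fluorescence slope higher than the sample average by over 3 SD, cut at about -0.22 in these data, passing the limit was not always enough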;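 further: slope of raw intensity against log time taken from 70 to 1610 s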). To be noted: recombinant KvBeta, 4-cyanobenzaldehyde reduction, at 10 µM, stronger effect = higher value.
Test [7] shares this target. Kind of test: KvBeta positive modulators, primary screen, biochemical, NADPH fluorescence (AID 623;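 active means NADPH fluorescence slope more negative than the mean of all samples by about 3 SD, 99.7% confidence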;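 further: fluorescence intensity change per second fitted from 20 to 320 s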). To be noted: Recombinant KvBeta, NADPH fluorescence decrease slope, 10 min; at 10 µM; stronger effect = lower value.
In test [8] the target is Alpha-2C adrenergic receptor (Homo sapiens) (UniProt P18825). Kind of test: modulators of alpha2C/GIRK thallium flux, primary screen, cell-based, HEK293 alpha2C/GIRK1/2 (AID 624;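 active means fluorescence slope after compound addition differing from the mean of all screened samples at 99.7% confidence, in either direction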;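 further: slope of fluorescence ratio to pre-addition baseline per second over 15 to 24 s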). To be noted: thallium flux BTC fluorescence, at 10 µM, actives lie on both sides.
Test [9] is described as follows: inhibitors of Chlamydomonas gravitaxis, primary screen, whole organism, Chlamydomonas reinhardtii, WT vs cilia-less mutant, absorbance, 96-well (AID 463189).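 Further: 0% = wild type cc124 cells in DMSO and 100% = ciliumless bld1 mutant cells.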 The following applies: OD600 absorbance, 2 days, at 10 µM, stronger effect = higher value.
Test [10] can be described thus: inhibitors of Sendai virus-induced IRF3 signaling, primary screen, TLR/RLR signaling modifier project, cell-based, Sendai virus stimulus, luciferase, 10K MLSCN set (AID 602276;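 active means inhibition at or above 50% at 10 µM; inactive means inhibition below 50%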;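 further: firefly luciferase from ISG56 promoter only with Renilla not read in this screen; 0% = Sendai virus plus DMSO and 100% = medium plus DMSO without virus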). To be noted: HEK293 RL24 IRF3 luciferase reporter, at 10 µM, stronger effect = higher value. For orientation: A reporter such as luciferase makes a cellular process visible.
Test [11] can be described thus: inhibitors of poly I:C-induced TLR3 signaling, primary screen, cell-based, poly I:C stimulus, luciferase, 10K MLSCN set (AID 602277;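 active means inhibition of the reporter signal at or above 50%; inactive means inhibition below 50%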). The following applies: HEK293-TLR3 RL24 IRF3 luciferase reporter, at 10 µM, stronger effect = higher value.
A short description of test [12]: inhibitors of larval lipid processing in zebrafish, primary screen, whole organism, PED6 fluorescence, gall bladder and intestine (AID 686;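 active means a full or partial loss of lipid-probe fluorescence in the fish gall bladder, intestine or both, judged by eye; inactive means no fluorescence loss, or compound toxic to the fish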;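 further: larvae 5 to 7 days old with five fish per well; signal comes from phospholipase A2 cleavage of quenched PED6 carried via bile; overnight exposure to compound and PED6 before scoring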). To be noted: Zebrafish larvae PED6 lipid processing, fluorescence scoring.
In test [13] the target is Muscarinic acetylcholine receptor M4 (Homo sapiens) (UniProt P08173). Kind of test: compounds altering M4/GIRK thallium flux, either direction, primary screen, M4 allosteric agonist project, cell-based, HEK293 M4/GIRK, BTC-AM (AID 625;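 active means fluorescence slope after compound addition differing from the mean of all tested samples at 99.7% confidence, mostly higher but some lower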;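 further: thallium influx through GIRK channels coupled to M4 in HEK293 cells with BTC-AM dye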). The following applies: at 10 µM, actives lie on both sides.
Setting [14] is: measured here: cell density z-score.
The mark [15] stands for this setting: measured here: nuclear c-Myc green intensity z-score.
Where [16] appears, read: measured here: nuclear pErk red intensity z-score, stronger effect = higher value.

Alpha-2C adrenergic receptor (Homo sapiens), sequence (P18825 whole entry, looked up): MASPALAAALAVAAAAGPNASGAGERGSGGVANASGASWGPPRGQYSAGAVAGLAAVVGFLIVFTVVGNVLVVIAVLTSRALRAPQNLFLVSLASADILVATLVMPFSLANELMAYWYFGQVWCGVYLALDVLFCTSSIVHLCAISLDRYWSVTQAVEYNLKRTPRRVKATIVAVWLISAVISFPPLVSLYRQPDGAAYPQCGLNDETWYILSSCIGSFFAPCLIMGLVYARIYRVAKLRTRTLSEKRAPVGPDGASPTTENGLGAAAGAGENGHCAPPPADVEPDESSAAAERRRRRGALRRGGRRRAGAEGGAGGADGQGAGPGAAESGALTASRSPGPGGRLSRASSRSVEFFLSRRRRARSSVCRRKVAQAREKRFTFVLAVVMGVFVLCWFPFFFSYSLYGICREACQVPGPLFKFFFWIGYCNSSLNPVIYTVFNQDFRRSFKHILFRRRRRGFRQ
Voltage-gated potassium channel subunit beta-2 (Rattus norvegicus), sequence (P62483 whole entry, looked up): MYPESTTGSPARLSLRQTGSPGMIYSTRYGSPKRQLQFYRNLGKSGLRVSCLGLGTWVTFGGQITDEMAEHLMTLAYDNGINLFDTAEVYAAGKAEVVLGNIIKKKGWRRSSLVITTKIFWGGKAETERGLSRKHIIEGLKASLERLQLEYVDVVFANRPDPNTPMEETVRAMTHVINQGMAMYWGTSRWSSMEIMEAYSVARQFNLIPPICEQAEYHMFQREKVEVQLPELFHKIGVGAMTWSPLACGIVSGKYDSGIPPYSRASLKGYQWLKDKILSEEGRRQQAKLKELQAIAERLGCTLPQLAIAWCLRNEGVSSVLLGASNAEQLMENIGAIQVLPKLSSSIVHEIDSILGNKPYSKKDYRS
Dual specificity protein phosphatase 6 (Homo sapiens), sequence (Q16828 whole entry, looked up): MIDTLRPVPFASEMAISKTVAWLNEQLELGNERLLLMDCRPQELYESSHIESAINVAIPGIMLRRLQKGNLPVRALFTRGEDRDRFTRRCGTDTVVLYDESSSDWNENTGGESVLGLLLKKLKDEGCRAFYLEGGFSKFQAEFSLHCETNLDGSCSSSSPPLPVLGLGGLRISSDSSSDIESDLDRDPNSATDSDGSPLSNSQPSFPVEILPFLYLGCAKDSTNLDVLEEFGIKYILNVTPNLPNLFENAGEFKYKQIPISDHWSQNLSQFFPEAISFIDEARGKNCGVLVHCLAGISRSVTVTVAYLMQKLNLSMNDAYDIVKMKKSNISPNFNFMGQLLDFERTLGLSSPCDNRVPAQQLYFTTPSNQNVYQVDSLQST
Muscarinic acetylcholine receptor M4 (Homo sapiens), sequence (P08173 whole entry, looked up): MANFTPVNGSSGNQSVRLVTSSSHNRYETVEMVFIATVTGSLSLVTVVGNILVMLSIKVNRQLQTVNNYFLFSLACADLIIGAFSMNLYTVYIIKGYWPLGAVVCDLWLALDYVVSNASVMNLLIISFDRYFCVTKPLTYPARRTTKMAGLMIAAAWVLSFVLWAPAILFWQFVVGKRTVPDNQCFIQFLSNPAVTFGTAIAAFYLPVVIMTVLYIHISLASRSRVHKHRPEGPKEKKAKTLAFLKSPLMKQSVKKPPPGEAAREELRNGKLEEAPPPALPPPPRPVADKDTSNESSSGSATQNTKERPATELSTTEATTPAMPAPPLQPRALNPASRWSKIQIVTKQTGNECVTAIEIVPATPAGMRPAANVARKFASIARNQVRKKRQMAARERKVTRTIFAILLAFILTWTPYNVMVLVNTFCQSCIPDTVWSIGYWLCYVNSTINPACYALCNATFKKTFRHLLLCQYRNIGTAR

For orientation: inhibition means the relative decrease from the control value, in per cent. `c1ccc2c3c([nH]c2c1)CNCC3` had a cell count in test [1] of 485. Besides, the inhibition was -1.2% (inactive) in test [1]; -84.5% (inactive) in [3]; 23.4% (inactive) in test [5]; 24.5% (inactive) in test [9]; 4.35% (inactive) in test [10]; 51.6% (active) in [11]. The inhibition of aggregation in test [2] was 3.2% (inactive). The values for the nuclei count in [2] and in test [3] were 92.7% and 114%, respectively. In addition, the z-score is 0.136 in test [4] (setting [14]), -0.573 in test [4] (setting [15]) and -0.521 in test [4] (setting [16]). Moreover, the fluorescence slope in test [6] is -0.459 (inactive). Besides, the NADPH fluorescence slope in test [7] was -6.4e-05 (inactive). Further, in test [8], the slope was 0.00455 (inactive).

`C[C@H]1OC[C@@H](C[N+](C)(C)C)O1` came in with a cell count in test [1] of 534. Moreover, the inhibition in test [1] was -2.2% (inactive); in test [3] it was -83.7% (inactive); in [5] it was 16.8% (inactive); in test [9], -2.33% (inactive) and 9.97% (inactive); in [10], 1.89% (inactive); in [11], 50.9% (active). Moreover, the inhibition of aggregation in [2] was 21% (inactive). Further, the nuclei count in [2] stood at 93.2%; in test [3], 112%. Moreover, the z-score in test [4] (setting [14]) is 0.485; in test [4] (setting [15]) it was 0.998; in [4] (setting [16]), -0.857. Moreover, the fluorescence slope in test [6] is -0.458 (inactive). Besides, in test [7], the NADPH fluorescence slope is -5.9e-05 (inactive). In addition, the slope in [8] was 0.0176 (active). Further, in test [12], the outcome was inactive.

`CC1=C(C(=O)OC(C)C)[C@]2(C(=O)N(CC(N)=O)c3ccccc32)C(C#N)=C(N)O1`: the cell count in [1] came to 568. For the same compound, the inhibition was -7.6% (inactive) in [1]; -47.2% (inactive) in test [3]; -0.624% (inactive) in [5]; 1.76% (inactive) in [9]; 15.6% (inactive) in test [10]; 21.9% (inactive) in test [11]. Further, the inhibition of aggregation in [2] was -10.5% (inactive). Further, the results for the nuclei count in test [2] and in [3] were 87.4% and 126%, respectively. Further, the figures for the z-score in test [4] (setting [14]), in test [4] (setting [15]) and in [4] (setting [16]) were 1.04, -0.385 and -1.8, respectively. Further, the fluorescence slope is -0.435 (inactive) in [6] and 0.00529 (inactive) in test [13]. Moreover, the NADPH fluorescence slope in test [7] was -5.8e-05 (inactive). In addition, the slope in test [8] was 0.00458 (inactive). Also, the result in [12] was inactive.

For `CC(=O)[C@H]1CC[C@H]2[C@@H]3CC[C@H]4C[C@H](O)CC[C@]4(C)[C@H]3C(=O)C[C@]12C`, the cell count in test [1] was found to be 549. Besides, the inhibition in test [1] is -11.5% (inactive); in [3] it was -98.9% (inactive); in [5], -6.41% (inactive); in test [9], 5.76% (inactive) and -1.15% (inactive); in test [10] it was 10.2% (inactive); in test [11], 20.7% (inactive). Besides, the inhibition of aggregation in test [2] is 17.3% (inactive). The nuclei count in test [2] is 94.7%; in test [3], 100%. In addition, the z-score in test [4] (setting [14]) is -1.19; in test [4] (setting [15]), -0.45; in test [4] (setting [16]), 1.1. Moreover, the fluorescence slope in [6] is -0.534 (inactive). In [7], the NADPH fluorescence slope is -4.5e-05 (inactive). In addition, in [8], the slope is 0.00562 (inactive). The compound was called inactive in [12].

On to `Nc1ccc(C2(c3ccc(N)cc3)CN3CCC2CC3)cc1`, for which the cell count in [1] worked out at 688. For the same compound, the inhibition in [1] is -0.7% (inactive); in test [3], -49.8% (inactive); in test [5], 1.12% (inactive); in [9], 8.44% (inactive); in test [10], 2.43% (inactive); in test [11], 13.5% (inactive). Moreover, the inhibition of aggregation in test [2] is 1.5% (inactive). In addition, the nuclei count came to 104% in test [2] and 138% in test [3]. The z-score in test [4] (setting [14]) is -0.8; in [4] (setting [15]) it was 0.409; in test [4] (setting [16]) it was -0.625. Moreover, the fluorescence slope in [6] is -0.502 (inactive); in test [13], 0.00533 (inactive). Further, in test [7], the NADPH fluorescence slope was -3e-05 (inactive). Also, the slope in [8] is 0.00562 (inactive). Further, the outcome in [12] was inactive.

With `C[C@H]1CCCC(=O)CCCCCc2cc(O)cc(O)c2C(=O)O1`, the cell count in test [1] worked out at 593. Moreover, the inhibition in [1] is -6.9% (inactive); in [3], -84.5% (inactive); in test [5], 29.1% (inactive); in test [9], -7.02% (inactive); in [10], -0.827% (inactive); in [11], 16.9% (inactive). Further, in [2], the inhibition of aggregation is 2.6% (inactive). The nuclei count in [2] is 82.4%; in test [3] it was 116%. The results for the z-score in test [4] (setting [14]), in test [4] (setting [15]) and in test [4] (setting [16]) were 1.09, -0.366 and -0.0362, respectively. In addition, in [6], the fluorescence slope is -0.439 (inactive). For the same compound, the NADPH fluorescence slope in [7] was 2.4e-05 (inactive). Moreover, the slope in [8] was 0.00367 (inactive). Moreover, the result in test [12] was inactive.

Consider `Cc1c2ccncc2c(C)c2c1[nH]c1ccccc12`, for which the cell count in test [1] stood at 493. Also, the inhibition was -11.8% (inactive) in test [1]; -23% (inactive) in test [3]; 38.9% (inactive) in test [5]; 11% (inactive) and 108% (active) in [9]; 12.8% (inactive) in test [10]; 91.8% (active) in test [11]. Also, the inhibition of aggregation in [2] is -178% (inactive). Besides, the results for the nuclei count in test [2] and in test [3] were 27.6% and 100%, respectively. Besides, the z-score in test [4] (setting [14]) was -0.124; in test [4] (setting [15]) it was 0.964; in [4] (setting [16]) it was -1.2. The fluorescence slope in [6] was -0.464 (inactive). In addition, in test [7], the NADPH fluorescence slope is -5.8e-09 (inactive). Further, the slope in [8] was 0.0129 (active).

Turning to `O=c1[nH]c(=O)n(Cc2ccco2)c(O)c1C=NCCCn1ccnc1`, the cell count in test [1] worked out at 506. The inhibition was -1.7% (inactive) in test [1]; -104% (inactive) in [3]; -0.584% (inactive) in test [5]; 14.1% (inactive) in test [9]; 8.16% (inactive) in test [10]; 21.1% (inactive) in test [11]. The inhibition of aggregation in test [2] was 4.4% (inactive). Also, the nuclei count worked out at 89.9% in test [2] and 123% in test [3]. Moreover, the z-score in test [4] (setting [14]) is 0.638; in test [4] (setting [15]) it was -0.867; in test [4] (setting [16]), 0.884. In addition, the fluorescence slope in [6] was -0.334 (inactive). In addition, the NADPH fluorescence slope in test [7] is -2.4e-05 (inactive). Further, in test [8], the slope was 0.00606 (inactive). The compound was called inactive in [12].

`CN1C[C@H](CNC(=O)OCc2ccccc2)C[C@@H]2c3cccc4c3c(cn4C)C[C@H]21` displayed a cell count in [1] of 603. The inhibition in test [1] is 2.7% (inactive); in [3], -32.3% (inactive); in test [5] it was 1.38% (inactive); in test [9], 0.679% (inactive) and 168% (active); in [10], 1.55% (inactive); in test [11], 23.4% (inactive). In test [2], the inhibition of aggregation was -59.5% (inactive). The nuclei count was 111% in test [2] and 110% in test [3]. Besides, the z-score in test [4] (setting [14]) is -0.59; in [4] (setting [15]), -0.701; in test [4] (setting [16]), 1.38. Moreover, in test [6], the fluorescence slope is -0.508 (inactive). Further, the NADPH fluorescence slope in [7] was -3.6e-06 (inactive). The slope in test [8] was 0.0041 (inactive). In [12], the result was inactive.

The compound `CN1CCN(C(=O)OC2c3nccnc3C(=O)N2c2ccc(Cl)cn2)CC1` (stereo not given) had a cell count in test [1] of 563. Also, the inhibition in test [1] is -7.6% (inactive); in test [3] it was -132% (inactive); in test [5] it was 3.45% (inactive); in test [9], 4.29% (inactive) and -9.06% (inactive); in test [10], 15.5% (inactive); in [11] it was 43.6% (inactive). Moreover, the inhibition of aggregation in test [2] is -7% (inactive). The nuclei count was 109% in [2] and 114% in [3]. Besides, the z-score in test [4] (setting [14]) was -0.576; in [4] (setting [15]), -1.54; in [4] (setting [16]), 0.116. Besides, in test [6], the fluorescence slope is -0.501 (inactive). The NADPH fluorescence slope in [7] was -7.3e-05 (inactive). In addition, the slope in test [8] was 0.00689 (inactive). For the same compound, in test [12], the result was inactive.

The values above are taken from PubChem BioAssay.
